# Where a structure was tested more than once in an assay, its records may differ in their call. Active and inactive are the calls of the source. The calls were made as follows: active = hit-call score of the fitted dose curve at least 0.9, where 1 is the maximum; inactive = score below 0.9.
# Read-out: Thrombomodulin, THBD (gene 7056)
# Experiment: BSK_3C_Thrombomodulin: BioMAP Diversity Plus: 3C Assay for Thrombomodulin Biomarker Activity (AID 2283029)
# Conditions: primary human endothelial cells (HUVEC); actives raise or lower the signal
# Protocol: BSK_3C is a cell-based, multiplexed-readout assay that uses umbilical vein endothelium, a human vascular primary cell, with measurements taken at 24 hours after chemical dosing in a 96-well plate.BSK_3C_Thrombomodulin is an assay component measured in the BSK_3C assay. It measures Thrombomodulin antibody related to regulation of gene expression using ELISA technology.Data from the assay component BSK_3C_Thrombomodulin was analyzed into 1 assay endpoint. This assay endpoint, BSK_3C_Thrombomodulin, was analyzed with bidirectional fitting relative to DMSO as the negative control and baseline of activity. Using a type of binding reporter, gain or loss-of-signal activity can be used to understand changes in the signaling as they relate to the gene THBD. Furthermore, this assay endpoint can be referred to as a primary readout, because this assay has produced multiple assay endpoints where this one serves a signaling function. To generalize the intended target to other relatable targets, this assay endpoint is annotated to the gpcr intended target family, where the subfamily is rhodopsin-like receptor.
# The levels of cell surface (or secreted, indicated by the prefix "s") biomarker endpoints were measured by ELISA. Overt cytotoxicity to cells in confluent adherent cultures (all systems other than the BT system) was assessed by measuring total protein levels using sulforhodamine B (SRB) staining in parallel cultures at the time of biomarker measurements, indicated as SRB endpoints. For proliferation assays for adherent cell types, individual cell types are cultured at sub-confluence and relative cell numbers quantified by SRB staining at time points optimized for each system (48 h: 3C and CASM3C systems; 72 h: BT and HDF3CGF systems; 96 h: SAg system). SRB was performed by staining cells with 0.1% SRB after fixation with 10% TCA and reading wells at 560 nm.Viability and proliferation of PBMC (T cells) was quantified by Alamar Blue reduction for the SAg and BT systems. For PBMC viability (referred to as PBMC Cytotoxicity within the assay endpoint names), cells were plated (75,000/well in a 96-well plate) and then chemical samples added for 1 h before addition of activators, SEB and TSST-1 (20 ng/mL final concentration each). Cells were incubated for 90 h. Then, Alamar Blue (20 uL/well) (Invitrogen, Cat DAL1100) was added for 6 h, and the plates were read with a fluorescence microplate reader at 546/580 nm (excitation/emission). For PBMC proliferation, cells were plated and activated as above but incubated for only 16 h prior to addition of Alamar Blue. Plates were read after 6 h.
Compound,outcome,AC50
Cc1[nH]c(=O)n(C(C)(C)C)c(=O)c1Cl,inactive,–
CC(C)(C)C(O)/C(=C\c1ccc(Cl)cc1Cl)n1cncn1 (stereo not given),inactive,–
COP(=O)(OC)OC=C(Cl)Cl,inactive,–
CC1(c2ccc(Oc3ccccc3)cc2)OC(=O)N(Nc2ccccc2)C1=O (stereo not given),inactive,–
CC[C@H](C)[C@H]1O[C@]2(C=C[C@@H]1C)C[C@@H]1C[C@@H](C/C=C(\C)[C@@H](O[C@H]3C[C@H](OC)[C@@H](O[C@H]4C[C@H](OC)[C@@H](O)[C@H](C)O4)[C@H](C)O3)[C@@H](C)/C=C/C=C3\CO[C@@H]4[C@H](O)C(C)=C[C@@H](C(=O)O1)[C@]34O)O2 (tested in a mixture with another compound),–,2.13 µM (active)
CCC(C)(NC(=O)c1cc(Cl)c(C)c(Cl)c1)C(=O)CCl (stereo not given),inactive,–
COC(=O)c1ccccc1CS(=O)(=O)NC(=O)Nc1nc(OC)cc(OC)n1,inactive,–
Oc1ccc(Cl)cc1Cc1ccccc1,inactive,31.8 µM (active) [middle of 5 runs]
COC(=O)c1ccccc1S(=O)(=O)NC(=O)N(C)c1nc(C)nc(OC)n1,inactive,–
CNC(=O)Oc1cccc(N=CN(C)C)c1,inactive,–
O=C(NC(=O)c1c(F)cccc1F)Nc1ccc(OC(F)(F)C(F)OC(F)(F)F)c(Cl)c1 (stereo not given),inactive,–
C#CCN1C(=O)COc2cc(F)c(N3C(=O)C4=C(CCCC4)C3=O)cc21,inactive,–
CC(C)(C)C(O)C(Oc1ccc(Cl)cc1)n1cncn1 (stereo not given),inactive,–
COP(=S)(OC)Oc1ccc(SC)c(C)c1,inactive,–
ClC1C(Cl)C(Cl)C(Cl)C(Cl)C1Cl (stereo not given),inactive,–
O=C(O)COc1ccc(Cl)cc1Cl,inactive,–
CCOc1nc(NC)nc(NC(=O)NS(=O)(=O)c2ccccc2C(=O)OC)n1,inactive,–
COc1cc(OC)nc(NC(=O)NS(=O)(=O)c2cc(NC=O)ccc2C(=O)N(C)C)n1,inactive,–
CCN(CC)C(=O)SCc1ccc(Cl)cc1,inactive,–
CCCN(CCOc1c(Cl)cc(Cl)cc1Cl)C(=O)n1ccnc1,–,12 µM (active)

Compound,outcome,AC50
CNC(=O)/C=C(\C)OP(=O)(OC)OC,inactive,–
CCC(C)Nc1c([N+](=O)[O-])cc(C(C)(C)C)cc1[N+](=O)[O-] (stereo not given),inactive,–
COP(=S)(OC)Oc1ccc([N+](=O)[O-])cc1,inactive,–
OCCOc1ccccc1,inactive,–
O=C(Nc1ccccc1)Nc1cnns1,inactive,–
CNC(=O)Oc1ccccc1OC(C)C,inactive,–
CCC(C)(C)C(=O)OC1=C(c2ccc(Cl)cc2Cl)C(=O)OC12CCCCC2,inactive,–
O=S(=O)(O)C(F)(F)C(F)(F)C(F)(F)C(F)(F)C(F)(F)C(F)(F)C(F)(F)C(F)(F)F,inactive,–
Cc1cc(C)nc(NC(=O)NS(=O)(=O)c2ccccc2C(=O)OC2COC2)n1,inactive,–
CCc1ccc(C(=O)NN(C(=O)c2cc(C)cc(C)c2)C(C)(C)C)cc1,inactive,–
O=[N+]([O-])c1c(Cl)c(Cl)c(Cl)c(Cl)c1Cl,inactive,–
CCOCN(C(=O)CCl)c1c(C)cccc1CC,inactive,–
CCCN(CCC)c1c([N+](=O)[O-])cc(C(F)(F)F)cc1[N+](=O)[O-],inactive,–
O=C(O)C(F)(F)C(F)(F)C(F)(F)C(F)(F)C(F)(F)C(F)(F)C(F)(F)F,inactive,–
O=C(O)CCCOc1ccc(Cl)cc1Cl,inactive,–
C[C@H]1[C@H](c2ccc(Cl)cc2)SC(=O)N1C(=O)NC1CCCCC1,inactive,–
COc1nn(CSP(=S)(OC)OC)c(=O)s1,inactive,–
COC(=O)c1ccccc1S(=O)(=O)NC(=O)Nc1nc(C)nc(OC)n1,inactive,–
CC1(C)C(C=C(Cl)Cl)C1C(=O)OC(C#N)c1ccc(F)c(Oc2ccccc2)c1 (stereo not given),inactive,–

# Source: PubChem BioAssay (EPA / NIEHS)
